A short description of experiment [1]: NCI Yeast Anticancer Drug Screen. Data for the rad50 strain (AID 155).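 Also: 0% = growth of vehicle-only cultures of the same strain.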 The settings on record: S. cerevisiae rad50 strain growth inhibition; at 50.0 µM; hits give high values. The gist of the method: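 A DNA repair-deficient yeast mutant serves as the test organism; compound-induced growth inhibition is calculated against vehicle-treated cells.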
Experiment [2] is described as follows: NCI Yeast Anticancer Drug Screen. Data for the mec2-1 strain (AID 157). The settings on record: S. cerevisiae mec2-1 strain, at 50.0 µM, hits give high values. The method, boiled down: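 Strain: mec2-1 (DNA repair/cell cycle alteration). Compound exposure, then growth measured; inhibition expressed relative to vehicle.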
Experiment [3] is described as follows: NCI Yeast Anticancer Drug Screen. Data for the sgs1 mgt1 strain (AID 161).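 Also: 0% = growth of cultures given vehicle only.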 The settings on record: S. cerevisiae sgs1 mgt1 strain, at 50.0 µM, hits give high values. The method, boiled down:
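Test agents were incubated with a DNA-repair-mutant yeast strain. Growth was then read and compared against vehicle-treated controls.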

Experiment [4] in a line: NCI Yeast Anticancer Drug Screen. Data for the cln2 rad14 strain (AID 165).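 Also: 0% = growth equal to vehicle treated cultures.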 The following applies: S. cerevisiae cln2 rad14 strain, at 50.0 µM, hits give high values. The method, boiled down: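 Compounds are applied to the cln2 rad14 yeast strain, and growth is then compared with that of vehicle-treated cultures to give inhibition.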
Experiment [5] is described as follows: NCI Yeast Anticancer Drug Screen. Data for the bub3 strain (AID 167). The following applies: S. cerevisiae bub3 mutant strain, at 50.0 µM, hits give high values. The method, boiled down: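 Inhibition values come from growth of compound-treated mutant yeast normalised to vehicle-treated controls.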
Experiment [6] is described as follows: NCI Yeast Anticancer Drug Screen. Data for the mlh1 rad18 strain (AID 175). The settings on record: S. cerevisiae mlh1 rad18 strain growth inhibition; at 50.0 µM; hits give high values. The gist of the method:
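Read-out is yeast growth inhibition, calculated against vehicle-only controls. The compound was applied to a strain engineered with DNA damage repair alterations.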

Compounds without any hit were thinned out: in the full panel of roughly 79,000, 15% have a hit. Values without a mark were called inactive. Active and inactive are the calls of the source. Rule as the data show it: active = growth inhibition above about 70%; inactive = the rest.

On to `Cc1ccc(C)c(NC(=O)CCC(=O)C(C#N)c2nc3ccccc3s2)c1` (centres undefined), for which the growth inhibition was 25.9% in experiment [1]; -3.3% in experiment [2]; -5.15% in experiment [3]; 17.6% in experiment [4]; 3.7% in experiment [5]; -5.7% in experiment [6].

For `CCCOC1(C)Oc2cc3c(cc2C(c2cc(OC)c(OC)c(OC)c2)C1C)OCO3` (centres undefined), the growth inhibition in experiment [1] was 10.3%; in experiment [2], 2.7%; in experiment [3], -4.4%; in experiment [4], 45.4%; in experiment [5] it was 18.6%; in experiment [6] it was 14.7%.

On to `O=S(=O)(CCN1CCCCC1)c1ccc(F)cc1`, for which the growth inhibition is 21.4% in experiment [1]; -12.5% in experiment [2]; 3.05% in experiment [3]; -10.8% in experiment [4]; 2.4% in experiment [5]; 9.95% in experiment [6].

For `Nc1ncnc(N)c1NC(=O)CCCCc1ccccc1`, the growth inhibition in experiment [1] was 4.25%; in experiment [2], -12.2%; in experiment [3], -13.2%; in experiment [4], 4.8%; in experiment [5], 1.4%; in experiment [6] it was -5.9%.

As to `NC(=O)Cc1c(F)c(F)c(F)c(F)c1F`, the growth inhibition in experiment [1] was 9.95%; in experiment [2], -20.5%; in experiment [3], -0.95%; in experiment [4] it was 8.85%; in experiment [5], 28.8%; in experiment [6], 5.3%.

As to `NC(=O)CC(N)=O`, the growth inhibition in experiment [1] was 6.1%; in experiment [2], -5.1%; in experiment [3] it was -2.35%; in experiment [4], 9.4%; in experiment [5], 1.25%; in experiment [6] it was 4.6%.

For `C[C@H]1S[C@@H](c2ccc(Cl)cc2Cl)N(NC(=O)c2ccncc2)C1=O`, the growth inhibition was 57.9% in experiment [1]; 45% in experiment [2]; 40% in experiment [3]; 46.9% in experiment [4]; 52.1% in experiment [5]; 39.3% in experiment [6].

On to `CCN(CC)S(=O)(=O)Nc1c(C)n(C)n(-c2ccccc2)c1=O`, for which the growth inhibition was -5.6% in experiment [1]; -17.2% in experiment [2]; -4.05% in experiment [3]; -3.7% in experiment [4]; -2% in experiment [5]; 14% in experiment [6].

`S=c1[nH]n(-c2ccccc2)c(=S)s1`: the growth inhibition in experiment [1] is -28.7%; in experiment [2], -41.1%; in experiment [3], -4.95%; in experiment [4] it was -1.15%; in experiment [5], 15.3%; in experiment [6] it was -22.6%.

For `Cc1cc(C(O)CNCCn2cnc3c2c(=O)n(C)c(=O)n3C)ccc1O` (centres undefined), the growth inhibition in experiment [1] was 38.8%; in experiment [2], -1.95%; in experiment [3] it was 19.4%; in experiment [4], 25.1%; in experiment [5], -4.95%; in experiment [6] it was 12.3%.

For `Cc1ccc2c(c1)SN(CN1C(=O)c3ccccc3C1=O)N2`, the growth inhibition in experiment [1] is -37.1%; in experiment [2] it was -43.6%; in experiment [3], -7.15%; in experiment [4] it was -19%; in experiment [5], -38.7%; in experiment [6], -28.9%.

For the compound `C=CCOC(=O)Nc1ccc(S(=O)(=O)N2CCCCC2)cc1`, the growth inhibition was 9% in experiment [1]; 6.1% in experiment [2]; 2.95% in experiment [3]; -17.4% in experiment [4]; 17.6% in experiment [5]; -5.15% in experiment [6].

As to `N#C/C(=C\c1ccc(Cl)cc1)c1nc2ccccc2c(=O)[nH]1`, the growth inhibition was 12.2% in experiment [1]; 17.9% in experiment [2]; -14.5% in experiment [3]; 5.7% in experiment [4]; 1.8% in experiment [5]; -53.2% in experiment [6].

In the case of `COC(=O)C(O)(C(=O)OC)C1=C(N)C(=O)c2ccccc2C1=O`, the growth inhibition in experiment [1] is 28.9%; in experiment [2], 17.1%; in experiment [3] it was 17.8%; in experiment [4] it was -5.4%; in experiment [5], 40.8%; in experiment [6] it was 28.3%.

Regarding `CCOC(=O)c1cc(OC(C)=O)c2ccccc2c1`, the growth inhibition in experiment [1] was 26.9%; in experiment [2] it was 9.2%; in experiment [3], 41.5%; in experiment [4], 15.8%; in experiment [5], 61.5%; in experiment [6], 41.5%.

Consider `Cc1csc(NNC(=O)Nc2ccccc2)n1`, for which the growth inhibition is 36.7% in experiment [1]; 14.2% in experiment [2]; -35.5% in experiment [3]; 18.4% in experiment [4]; -8.65% in experiment [5]; 7.5% in experiment [6].

Consider `Cc1cc(N(CCCCl)CCCCl)ccc1C=Nc1cc(Br)c(O)c(Br)c1`, for which the growth inhibition was 81% (active) in experiment [1]; 52.4% in experiment [2]; 93.5% (active) in experiment [3]; 52.5% in experiment [4]; 76.3% (active) in experiment [5]; 84.9% (active) in experiment [6].

Turning to `COC(=O)C1(Cc2ccccc2)Cc2ccccc2C1=O` (centres undefined), the growth inhibition in experiment [1] was -3.1%; in experiment [2] it was 3%; in experiment [3], 37.7%; in experiment [4], 33.9%; in experiment [5], 39.2%; in experiment [6], -3%.

On to `Cn1c2c(c3ccccc31)CCCC2`, for which the growth inhibition was 1.55% in experiment [1]; -14.8% in experiment [2]; 1.4% in experiment [3]; -16.8% in experiment [4]; 4.5% in experiment [5]; 5.35% in experiment [6].

Values taken from PubChem BioAssay (NCI).
